Out of some 190,000 compounds screened, about 200 (0.11%) were called active. Cut-off read from the data, not from the text of the source: active = inhibition above about 40%. Many of the other results were omitted from the sample, so actives are more common in it than they were.
Target: Induced myeloid leukemia cell differentiation protein Mcl-1 (Homo sapiens) (UniProt Q07820)
Test: Mcl-1/Bim interaction disruptors – biochemical, bead-based flow cytometry, multiplex, primary screen (AID 1009);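 note: 0% = no compound tracer wells and 100% = peptide blocker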
Conditions: Bim peptide-Mcl-1 binding, at 10 µM, active compounds read high

Induced myeloid leukemia cell differentiation protein Mcl-1 (Homo sapiens), sequence (Q07820 whole entry, looked up): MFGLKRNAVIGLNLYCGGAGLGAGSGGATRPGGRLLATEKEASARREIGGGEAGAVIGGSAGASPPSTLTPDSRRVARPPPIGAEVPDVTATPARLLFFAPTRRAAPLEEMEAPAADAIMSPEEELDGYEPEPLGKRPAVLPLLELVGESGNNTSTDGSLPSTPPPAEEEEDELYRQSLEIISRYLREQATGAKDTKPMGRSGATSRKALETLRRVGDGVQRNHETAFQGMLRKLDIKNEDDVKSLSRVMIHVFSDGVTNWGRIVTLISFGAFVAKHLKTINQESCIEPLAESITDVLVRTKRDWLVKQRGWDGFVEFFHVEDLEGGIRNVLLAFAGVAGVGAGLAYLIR

inhibition, active:
CCOC(=O)N1CCC(c2cc(=O)n(-c3ccccc3)[nH]2)CC1 42%, CCCn1c(C(O)c2cc(OC)ccc2OC)nc2ccccc21 (configuration not stated) 80%

inhibition, inactive:
O=c1[nH]c(CN2CCOCC2)nc2scc(-c3ccccc3)c12 0%, Cc1ccc(OCC(=O)OC(C)CN(C)Cc2ccccc2)cc1 (configuration not stated) 0%, CC(C)C(=O)NCc1cc(-c2ccc(Cl)cc2)no1 -2%, O=C(O)c1ccc2c3c(cccc13)C(=O)N(OS(=O)(=O)c1ccccc1)C2=O 1%, Cn1c(-c2sccc2OCc2cccc(C(F)(F)F)c2)n[nH]c1=S -4%, CCOc1cc(CNCc2ccccn2)ccc1OCC(=O)NC(C)(C)C -5%, CC1CCCC(NC(=O)c2cccc(N3CCCC3=O)c2)C1C (configuration not stated) 1%, Cc1nc(N2CCC(C)CC2)c2c(C)c(C(=O)Nc3cc(F)ccc3C)sc2n1 -1%, COc1ccc(S(=O)(=O)NC(C)C)cc1C(=O)NC1CCCCC1 -1%, COC(=O)c1cc(NC(=O)c2cccnc2)ccc1N1CCOCC1 -2%, COc1ccc(CC(NC(C)=O)C(=O)NC2CCN(C(=O)C3CC3)CC2)cc1OC (configuration not stated) 1%, COc1cc(NC(=O)COC(=O)c2cnc(C)cn2)c(C)cc1[N+](=O)[O-] 0%, Cc1ccc(S(=O)(=O)Cc2cc(-c3ccc(Cl)cc3)no2)cc1 0%, COc1ccc(C(=O)C2CCCN(Cc3cccn3-c3ccccn3)C2)c(C)c1 (configuration not stated) 0%, Oc1ccc(-c2nncn2-c2ccccc2)cc1 0%, CCOC(=O)CN1CCC(c2ccccc2)CC1 2%, CSc1ccc(CN2C(=O)NC3(CCCCCC3)C2=O)cc1 3%, COc1ccccc1CNS(=O)(=O)c1ccc(C)cc1 -2%, CCN(CC)c1ccc(C(=O)N/N=C(\C)c2cccc(OC)c2)cc1 1%, Cc1ccc(S(=O)(=O)/N=C(\N)c2ccc(F)cc2)cc1 0%, C=CCN(Cc1nc(-c2cc(OC)c3c(c2)OCO3)oc1C)C1CCS(=O)(=O)C1 (configuration not stated) -1%, COc1cccc(NC(=O)CS(=O)(=O)c2cn(CC(=O)N3CCOCC3)c3ccccc23)c1 1%, COc1ccc(-n2c(C)cc(C(=O)COC(=O)c3cc(OC)c(OC)cc3NC(=O)c3cccs3)c2C)cc1 -5%, Cc1c(Cc2ccccc2)c(=O)oc2cc(OCC(N)=O)ccc12 0%, CC1(C)CC(=O)C(CC(=O)N2CCC(Cc3ccccc3)CC2)C(=O)C1 1%, COc1ccnc(Oc2ccccc2)c1-c1ncn[nH]1 -2%, C=CCC(CC=C)(C(N)=O)c1ccccc1 3%, Cc1nn(CC(=O)NCc2ccccn2)c(C)c1[N+](=O)[O-] 0%, CCOC(=O)N1CCC(NC(=O)COc2cc(=O)n(C)c3ccccc23)CC1 -1%, O=C(/C=C/c1cnc2ccccc2n1)NC1CCCCCC1 -22%, Cc1ccc2[nH]cc(CCCN3C(=O)c4ccccc4C3=O)c2c1 -3%, Cc1[nH]c2ccccc2c1SCC(=O)Nc1nccs1 -1%, O=C(c1ccc(F)cc1)N1CCC(n2nnc3ccccc32)CC1 -2%, COC(=O)C1=C(C)N(C(C)c2ccccc2)C(=O)/C1=C\c1ccco1 (configuration not stated) -2%, CCOC(=O)c1cc2c(nc1NC(=S)Nc1ccccc1)CC(C)(CC)OC2 (configuration not stated) -5%, COc1cccc(CNC(=O)c2n[nH]c3ccccc23)c1 0%, CN1CCN(CCNC(=O)Nc2ccc([N+](=O)[O-])cc2)CC1 -3%, CCCNC(=O)OC[C@H]1O[C@H](CCO/N=C/[C@@H](NS(=O)(=O)c2ccc(C)cc2)[C@H](C)/C=C/CC(=O)OC)C=C[C@@H]1Oc1ccc(OC)cc1 -2%, Cc1nc2cc(NCc3cccs3)ccc2n1C -1%, CC(=O)Nc1ccc(-c2csc(NC=C3C(=O)OC(C)(C)OC3=O)n2)cc1 -8%, NC(=O)c1ccc(N2CCOCC2)nc1 1%, c1ccc2sc(NN=C3CCCC3)nc2c1 0%, Cc1c(C(=O)NC(=S)NCc2cccnc2)oc2ccccc12 0%, CCc1[nH]nc(C(=O)N2CCCC(CNS(=O)(=O)c3cccs3)C2)c1C (configuration not stated) 0%, CCOC(=O)c1c(-c2cccc(N)c2)cn2ccccc12 0%, Cc1ccc(-c2ccc(/C=C(\C#N)C(N)=S)o2)c([N+](=O)[O-])c1 0%, CCCCC(CC)CNC(=O)C(=O)C1C(=O)Nc2ccccc21 (configuration not stated) -2%, O=C(/C=C/c1ccccc1)Oc1coc(CSc2ncccn2)cc1=O 0%, COc1cc(C(O)c2nc3ccccc3n2C)cc(OC)c1OC (configuration not stated) 0%, Cc1cc(NC(=O)CN2C(=O)NC(CCc3ccccc3)C2=O)no1 (configuration not stated) -1%, O=C(NCCCN1CCOCC1)c1ccccc1NS(=O)(=O)c1ccc(F)cc1 3%, CN1CCN(CC#CCC2(O)c3ccccc3-c3ccccc32)CC1 -1%, O=C(Nc1ccc2oc(-c3ccccc3F)nc2c1)c1ccco1 -3%, O=C(/C=C/c1ccc([N+](=O)[O-])cc1)NCCSCc1ccco1 -5%, COc1cccc(NC(=O)C(Sc2nc3ccccc3c(=O)n2CC(C)C)c2ccccc2)c1 (configuration not stated) -1%, O=C(N/N=C/c1ccco1)c1ccc(NC(=O)C2CC2)cc1 -2%, CSc1ccc(/C=C/C(=O)NC23CC4CC(CC(C4)C2)C3)cc1 -2%, O=C(/C=C/c1ccc(Cl)cc1)N1CCN(c2ccccc2[N+](=O)[O-])CC1 -1%, Cc1ccc(C(=O)O)cc1NC(=O)c1ccc(Cn2nc(C)c(Cl)c2C)o1 1%, CCc1cc(C(=O)OC)c(NC(=O)CC2Sc3ccc(C(F)(F)F)cc3NC2=O)s1 (configuration not stated) -1%, CCc1nn(CCCN2CCN(c3cccc(Cl)c3)CC2)c(=O)n1CCOc1ccccc1 0%, C#CCOCCOCCOCCNc1nc(N2CCN(C(=O)[C@H](CCC(=O)O)n3cc(C(N)CO)nn3)CC2)nc(N2CCN(C(=O)[C@H](Cc3ccc(O)cc3)n3cc(C(N)[C@H](C)CC)nn3)CC2)n1 (some centres not stated) 0%, Cc1ccc(C(=O)COC(=O)c2cccc(N3C(=O)c4c(C)nc5ccccc5c4C3=O)c2)cc1C -5%, COc1ccc(NC(=S)Nc2ccc(S(N)(=O)=O)cc2)c(C)c1 -2%, O=S(=O)(c1ccc(F)cc1)N1CCN(C(=S)NCc2ccco2)CC1 -6%, O=C(CCSc1ccccc1)N1CCN(c2ccccc2F)CC1 -2%, O=c1cc(CO)oc(C(Nc2cccc([N+](=O)[O-])c2)c2ccccn2)c1O (configuration not stated) -4%, CCN(CC)S(=O)(=O)c1ccc(N2CCOCC2)c(NC(=O)C2COc3ccccc3O2)c1 (configuration not stated) 2%, O=C(COC(=O)CCCSc1nc2ccccc2[nH]1)Nc1ccc(Oc2ccccc2)cc1 2%, C=C(C)C1CC=C(C)/C(=N\NC(=O)CNc2ccccc2OC)C1 (configuration not stated) 0%, CC(=O)Nc1ccc(NC(=S)NC(=O)c2ccc([N+](=O)[O-])c(C)c2)cc1 2%, CCCCN(CC)CCNC(=O)CCNC(=O)Cn1ccc2ccccc2c1=O -4%, COc1ccc(N(CC(=O)Nc2ccc(C)cc2C)S(=O)(=O)c2ccccc2[N+](=O)[O-])c(OC)c1 4%, COc1ccc(C(=O)N2CCC(C(=O)Nc3ccc(C)cc3)CC2)cc1 -3%, CCO[C@H]1OC(C(=O)N2CCCCCCC2)=C[C@@H](c2ccc(C(F)(F)F)cc2)[C@@H]1CCCO -4%, CCCc1nc2c([nH]1)C(c1cccnc1)C(C#N)=C(N)O2 (configuration not stated) -3%, Cc1ccc(Cl)c(NC(=O)CN2CCN(C=O)CC2)c1 0%, O=[N+]([O-])c1ccc(F)cc1Oc1nc(-c2cccnc2)nc2ccccc12 4%, CC(=O)c1ccccc1NC(=O)CC1(CC(=O)O)CCCCC1 0%, COc1ccc2oc(=O)c(C(=O)N3CCCC3)cc2c1 3%, CC1(C)CN(c2ccc(-c3ccnc4ncnn34)cc2)C1=O -1%, COc1ccc([N+](=O)[O-])cc1NC(=O)CC1SC(=Nc2cccc(C)c2C)N(/N=C(\C)c2ccc(C)cc2)C1=O (configuration not stated) -1%, Cc1nnsc1C(=O)N/N=C/c1cccc(C(F)(F)F)c1 -2%, O=C(Cn1c2[n+](c3ccc(C(F)(F)F)cc31)CCCCC2)Nc1c(F)cccc1F 2%, Cc1ccc(C(=O)O)cc1N1C(=O)CCCC1=O 0%, COc1ccc(-c2ccc(CNCCCN3CCOCC3)o2)cc1Cl 2%, CN(C)c1ccc(C(CC(=O)O)C(=O)O)cc1 (configuration not stated) -1%, COc1ccc(CN(C)C(=S)Nc2ccc(Cl)cc2Cl)cc1 1%, CCCN=C1NC(=O)C(CC(=O)NCCc2ccc(OC)c(OC)c2)S1 (configuration not stated) -11%, CCC1(CC)NC(=O)N(Cc2nc3ccccc3s2)C1=O -2%, CSc1nc2nc(-c3cccc(C(F)(F)F)c3)ccn2n1 5%, CN(CC(=O)NC1CCCC1)S(=O)(=O)c1cnc[nH]1 -8%, Cc1ccc(S(=O)(=O)N(C)CC(=O)OCC(=O)N2CC(=O)Nc3ccccc32)cc1 1%, COC(=O)CNC(=O)c1ccc(OC2CCN(C(=O)C3CC3)CC2)cc1 -2%, COc1cc(NC(=S)N2CCCC(C)C2)c(OC)cc1Cl (configuration not stated) -5%, Cc1ccc(-c2ccc(/C=N/NC(=O)CN3CCOCC3)o2)cc1[N+](=O)[O-] -1%, Cc1ccc(Cl)cc1NC(=O)c1ccccn1 -2%, O=C(c1ccc(OC2CCN(Cc3ccccn3)CC2)cc1)N1CCCCCC1 -4%, COc1ccc(Cl)cc1NC(=O)COC(=O)C(CC(C)C)N1C(=O)C2CC=CCC2C1=O (configuration not stated) -1%, N#C/C(C(=S)Nc1ccccc1)=C1/NN=C(N2CCOCC2)N1c1ccccc1 0%, Cc1ccc(S(=O)(=O)N(C)C)cc1NC(=O)COC(=O)C1COc2ccccc2O1 (configuration not stated) 3%, CC(C)(C)NC(=O)c1ccc(Cn2cc(C(F)(F)F)ccc2=O)cc1 -1%, CCOc1cccc(/C=C/c2ccc3ccccc3n2)c1OC(C)=O 0%, CCN1CCN(C(=O)CN(C)S(=O)(=O)c2ccc3ccccc3c2)CC1 0%, O=C(COC(=O)Cn1cnc2ccccc2c1=O)NCC12CC3CC(CC(C3)C1)C2 -4%

From PubChem BioAssay AID1009 (NMMLSC, 2008)
